We go through 15 compounds from PubChem BioAssay.

For part of these data: Entries with a potency or affinity are not part of this list. The source made the active and inactive calls.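 The calls were made as follows, unless noted: active = calcium signal cut by more than 3 SD below the full-agonist control yet still positive, in both repeats and the earlier primary screen; inactive = the rest.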

Assay [1] concerns TRPC4 beta (transient receptor potential cation channel C4), mouse. Put plainly: activators of mouse TRPC4 channel, confirmation, cell-based, Fluo4 calcium, HEK293 TRPC4beta/mu-opioid, duplicates, 10 µM (AID 2426;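 active = fluorescence ratio normalized to control raised more than 50% in primary screen plus both repeat runs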;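 as to activation: percent rise of integrated ratio over buffer wells lacking compound which define 0%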). The settings on record: Fluo4 calcium fluorescence, at 10 µM; active compounds read high.
For assay [2], the system named is transient receptor potential cation channel C4 beta (TRPC4), mouse. Briefly: activators of mouse TRPC4 channel, confirmation, cell-based, second round, Fluo4, HEK293 TRPC4beta/mu-opioid, 1 µM (AID 2461;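 active = primary screen active and over 50% activation in each of two duplicate runs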;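 as to activation: 0% = wells without test compound as baseline of integrated fluorescence ratio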). The settings on record: Fluo4 calcium fluorescence, at 1 µM; active compounds read high.
Assay [3] relates to TRPC4 (transient receptor potential cation channel C4 beta), mouse. Put plainly: positive allosteric modulators of mouse TRPC4, confirmation, cell-based, second round, Fluo-4, HEK293 TRPC4beta/mu-opioid, 1 µM (AID 2554;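 active = primary screen hit whose fluorescence ratio, in both repeats, exceeds the weak agonist control mean by 3 SD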). The settings on record: DAMGO EC20, Fluo-4 calcium flux, at 1 µM; active compounds read high. In general terms: A change in cytosolic calcium serves as a functional read-out for many receptors and channels.

Assay [4] concerns TRPC4 beta (transient receptor potential cation channel C4), mouse. Briefly: positive allosteric modulators of mouse TRPC4, confirmation, cell-based, Fluo-4, HEK293 TRPC4beta/mu-opioid (AID 2555;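 active = primary screen hit whose calcium fluorescence ratio, in both repeats, exceeds the weak agonist control mean by 3 SD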). As to conditions: DAMGO EC20, Fluo-4 calcium flux, at 10 µM; active compounds read high.
The target of assay [5] is Short transient receptor potential channel 4 (Mus musculus) (UniProt Q9QUQ5). Briefly: inhibitors of mouse TRPC4 channel, confirmation, cell-based, Fluo4, HEK293 TRPC4beta/mu-opioid (AID 2636). As to conditions: DAMGO, Fluo4 calcium flux, at 10 µM; active compounds read high.
The target is the same in assay [6]. Put plainly: inhibitors of mouse TRPC4 channel, confirmation, cell-based, second round, Fluo4, HEK293 TRPC4beta/mu-opioid, 1 µM (AID 2637;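 active = calcium signal ratio cut to more than 3 SD under the fully stimulated control mean yet still positive, in both repeats and the primary screen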). As to conditions: Fluo4 calcium flux, DAMGO, at 1 µM; active compounds read high.
For assay [7] the target is unchanged. Briefly: TRPC4 positive allosteric modulators, dose response, cell-based, HEK293 TRPC4/mu-opioid, Fluo-4 calcium, EC20 DAMGO (AID 434941;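 active = earlier screen potentiator hit that boosts the TRPC4 ion channel at some dose, with a dose response; inactive = no potentiation, no dose response, or not a prior hit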;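 also: calcium entry triggered by an EC20 dose of DAMGO at the co-expressed mu-opioid receptor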).
Assay [8] has the same target. Briefly: mouse TRPC4 channel inhibitors, dose response, cell-based, HEK293 TRPC4/mu-opioid, Fluo-4 calcium (AID 434942;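 active = primary screen inhibitor hit that blocks the TRPC4 channel at some tested dose, yielding a dose curve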).
In assay [9] the target is Short transient receptor potential channel 6 (Mus musculus) (UniProt Q61143). Briefly: inhibition of mouse TRPC6 channel, confirmation, selectivity assay for TRPC4 inhibitor project, cell-based, HEK293, membrane potential dye, duplicate (AID 434948;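 active = active in primary screen and both duplicates, each dropping signal beyond three positive-control SD with fluorescence still positive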). The settings on record: HEK293 TRPC6, membrane potential dye fluorescence, at 10 µM, stimulated with maximal-effect acetylcholine; active compounds read high.

For assay [10] the target is unchanged. Briefly: activation of mouse TRPC6 channel, confirmation, selectivity assay for TRPC4 activator project, cell-based, HEK293, membrane potential dye, duplicate (AID 434950;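 active = membrane potential signal rise above negative control mean plus 3 SD in both duplicates, also active in the earlier TRPC4 screen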;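 as to activation: 0% = buffer only wells and 100% = acetylcholine maximal-effect wells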). The settings on record: HEK293 TRPC6, membrane potential fluorescence, at 10 µM; active compounds read high.
Assay [11] has the same target. Briefly: TRPC6 potentiation by TRPC4 potentiator hits, confirmation, selectivity assay for TRPC4 potentiator project, HEK293 cells, membrane potential dye, duplicate (AID 434952;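 active = compound raising the membrane signal above positive-control mean plus 3 SD in both repeats, and a primary screen hit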). The settings on record: HEK293 TRPC6, membrane potential dye fluorescence, at 10 µM, maximal acetylcholine added after compound; active compounds read high.
Assay [12] deals with Short transient receptor potential channel 4 (Mus musculus) (UniProt Q9QUQ5). Put plainly: calcium flux activators in TRPC4/5HT1a cells, counter-screen for TRPC4 activator project, cell-based, second counter screen, HEK293 TRPC4/5HT1a, Fluo-4 (AID 434977;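 active = calcium signal rise above buffer-control mean plus 5 SD in both duplicates, and also a hit in the primary screen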;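 as to activation: plate controls were assay buffer for no effect and maximal serotonin response for full effect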). The settings on record: Fluo-4 calcium flux, at 10 µM; active compounds read high.
A short description of assay [13]: calcium flux inhibitors in TRPC4/5HT1a cells, confirmation, counter-screen for TRPC4 inhibitor project, cell-based, second counter screen, HEK293 TRPC4/5HT1a, Fluo-4 (AID 434978;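 active = primary screen active whose calcium signal fell more than 3 SD beyond the full-serotonin control mean in both duplicate plates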;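 also: serotonin given first at submaximal then at maximal dose after compound preincubation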). The settings on record: Fluo-4 calcium flux, at 10 µM, serotonin added to trigger calcium flux; active compounds read high.
Assay [14] concerns TRPC4 (mouse), co-expressed with 5HT1a in HEK293. Put plainly: calcium flux potentiators in TRPC4/5HT1a cells, confirmation, counter-screen for TRPC4 potentiator project, cell-based, second counter screen, HEK293 TRPC4/5HT1a, Fluo-4 (AID 434979;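 active = signal rise over 3 SD above mean of control wells given weak agonist, in both repeats and first screen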). The settings on record: Fluo-4 calcium flux, at 10 µM, serotonin added at its EC20 dose; active compounds read high.
The nature of assay [15]: calcium flux activation in mu-opioid HEK293 cells, confirmation, counter-screen for TRPC4 activator project, cell-based, HEK293 mu-opioid receptor line (AID 449723;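 active = hit in primary screen, with calcium signal over 5 SD above buffer well mean in both duplicates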;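 also: counter screen cells carry the mu-opioid receptor alone and lack TRPC4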). The settings on record: Fluo-4 calcium fluorescence, at 10 µM; active compounds read high.
A short description of assay [16]: calcium flux enhancement in mu-opioid HEK293 cells, confirmation, counter-screen for TRPC4 allosteric potentiator project, cell-based, HEK293 mu-opioid receptor line (AID 449724;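 active = calcium signal rise more than 3 SD above the low-dose agonist control mean, in both duplicate plates and the primary screen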;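 also: HEK293 cells carrying mu-opioid receptor only with no TRPC4 channel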). As to conditions: Fluo-4 calcium flux, at 10 µM, compound added before EC20 DAMGO stimulus; active compounds read high.

Short transient receptor potential channel 6 (Mus musculus), sequence (Q61143 whole entry, looked up): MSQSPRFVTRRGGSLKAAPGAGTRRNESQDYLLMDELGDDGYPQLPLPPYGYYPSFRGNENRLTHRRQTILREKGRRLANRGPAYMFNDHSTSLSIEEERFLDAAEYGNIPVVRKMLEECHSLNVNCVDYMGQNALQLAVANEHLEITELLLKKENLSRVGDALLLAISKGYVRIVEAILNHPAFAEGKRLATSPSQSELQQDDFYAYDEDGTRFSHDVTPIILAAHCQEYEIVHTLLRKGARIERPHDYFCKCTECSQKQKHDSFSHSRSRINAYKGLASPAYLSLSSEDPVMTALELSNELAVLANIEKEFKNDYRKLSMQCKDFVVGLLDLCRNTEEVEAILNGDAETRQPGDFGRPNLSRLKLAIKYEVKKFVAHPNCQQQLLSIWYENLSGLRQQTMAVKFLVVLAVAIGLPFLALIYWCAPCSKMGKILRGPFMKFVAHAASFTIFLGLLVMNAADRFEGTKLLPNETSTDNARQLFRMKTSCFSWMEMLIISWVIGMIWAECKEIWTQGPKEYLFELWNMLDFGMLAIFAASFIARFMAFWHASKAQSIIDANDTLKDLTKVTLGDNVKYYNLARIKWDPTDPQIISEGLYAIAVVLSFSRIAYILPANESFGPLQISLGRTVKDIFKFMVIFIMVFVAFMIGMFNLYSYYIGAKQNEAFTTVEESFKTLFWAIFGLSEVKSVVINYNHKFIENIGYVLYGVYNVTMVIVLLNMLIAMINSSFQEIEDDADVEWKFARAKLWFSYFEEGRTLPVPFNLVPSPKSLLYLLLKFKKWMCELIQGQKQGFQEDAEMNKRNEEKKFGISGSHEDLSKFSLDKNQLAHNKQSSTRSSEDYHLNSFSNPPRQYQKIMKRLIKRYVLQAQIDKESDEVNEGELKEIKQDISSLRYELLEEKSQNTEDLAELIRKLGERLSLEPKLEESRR
Short transient receptor potential channel 4 (Mus musculus), sequence (Q9QUQ5 whole entry, looked up): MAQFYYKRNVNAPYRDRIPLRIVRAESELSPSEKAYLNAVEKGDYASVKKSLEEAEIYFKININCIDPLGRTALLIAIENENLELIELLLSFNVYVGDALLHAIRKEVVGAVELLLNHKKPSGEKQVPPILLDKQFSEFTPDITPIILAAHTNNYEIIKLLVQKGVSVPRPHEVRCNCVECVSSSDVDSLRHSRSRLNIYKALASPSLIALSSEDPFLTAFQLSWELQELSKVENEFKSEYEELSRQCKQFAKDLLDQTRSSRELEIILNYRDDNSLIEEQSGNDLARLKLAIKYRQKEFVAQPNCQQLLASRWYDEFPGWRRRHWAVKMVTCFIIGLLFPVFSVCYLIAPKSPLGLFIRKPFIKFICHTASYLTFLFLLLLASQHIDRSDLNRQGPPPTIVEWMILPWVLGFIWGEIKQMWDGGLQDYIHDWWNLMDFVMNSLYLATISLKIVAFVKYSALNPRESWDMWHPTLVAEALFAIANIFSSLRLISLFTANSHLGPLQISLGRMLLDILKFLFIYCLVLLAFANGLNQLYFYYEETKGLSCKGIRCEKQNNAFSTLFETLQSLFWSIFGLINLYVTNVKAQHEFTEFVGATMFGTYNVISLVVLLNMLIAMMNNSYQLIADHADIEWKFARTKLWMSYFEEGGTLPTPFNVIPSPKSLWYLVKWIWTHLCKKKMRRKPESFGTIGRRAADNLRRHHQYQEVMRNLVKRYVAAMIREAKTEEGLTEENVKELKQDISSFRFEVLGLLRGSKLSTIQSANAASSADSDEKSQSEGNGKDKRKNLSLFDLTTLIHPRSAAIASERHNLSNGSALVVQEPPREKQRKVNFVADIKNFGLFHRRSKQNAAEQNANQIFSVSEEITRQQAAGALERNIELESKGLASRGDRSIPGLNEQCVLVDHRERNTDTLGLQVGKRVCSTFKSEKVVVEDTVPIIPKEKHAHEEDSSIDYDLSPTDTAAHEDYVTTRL

With `CCOC(=O)C1(CCCc2ccccc2)CCN(Cc2cnn(C)c2)CC1`, the activation in assay [1] is 92% (active); in [10], 69% (active). Besides, the outcome in [2], in assay [3], in assay [4], in assay [5], in [6] and in assay [7] was inactive. The outcome in assay [8], in assay [9], in assay [11], in [12], in assay [13] and in assay [14] was inactive. The result in assay [15] and in [16] was inactive.
Consider `O=C(COc1cc(Cl)c(Cl)cc1Cl)NCCc1ccccn1`, for which the activation is 60% (active) in assay [1], 53.5% (active) in [10] and 12.5% (active) in assay [12]. The result in assay [2], in [3], in assay [4], in assay [5], in assay [6] and in assay [7] was inactive. Besides, the outcome in assay [8], in assay [9], in assay [11], in [13], in assay [14] and in [15] was inactive. Moreover, the outcome in assay [16] was inactive.
`CC1CCN(CCCNS(=O)(=O)c2cc(Br)cc3c2N(C(=O)C2CC2)CC3)CC1`: the values for the activation in [1], in assay [2] and in [12] were 91% (active), 63% (active) and 26.3% (active), respectively. For the same compound, the result in assay [3], in assay [4], in assay [5], in assay [6], in assay [7] and in [8] was inactive. The compound was classed as inactive in [9], in assay [10], in assay [11], in [13], in assay [14] and in [15]. In assay [16], the outcome was inactive.
Regarding `CCOc1ccc(CN2CCNC(=O)C2CC(=O)NCCc2ccccn2)cc1` (stereo not given), the activation in assay [1] was 145% (active); in assay [12] it was 49% (active). The result in assay [2], in assay [3], in [4], in assay [5], in assay [6] and in assay [7] was inactive. The result in assay [8], in [9], in assay [10], in assay [11], in assay [13] and in assay [14] was inactive. For the same compound, the result in assay [15] and in [16] was inactive.
In the case of `COC(=O)c1cc(N2CCNCC2)nc2ccccc12`, the outcome in assay [1], in assay [2], in assay [3], in [5], in assay [6] and in assay [7] was inactive. Besides, the result in assay [8], in assay [9], in [10], in assay [11], in assay [13] and in assay [15] was inactive. The result in [16] was inactive. Also, the potentiation in assay [4] is 47% (active); in assay [14], 13.8% (active). For the same compound, in assay [12], the activation is 18.6% (active).
In the case of `CCn1c(N2CCN(C(=S)NCCc3ccccc3)CC2)nc2ccccc21`, the outcome in assay [1], in [2], in assay [3], in [4], in assay [5] and in [6] was inactive. In addition, the outcome in assay [7], in [8], in [9], in assay [10], in assay [11] and in assay [13] was inactive. For the same compound, the result in [14], in assay [15] and in [16] was inactive. Further, the activation in [12] is 21% (active).
Regarding `COc1ccc(C(CNC(=O)CSc2ccccc2C)N(C)C)cc1` (stereo not given), the activation is 74% (active) in assay [1], 73% (active) in assay [2] and 55% (active) in [10]. Further, the result in assay [3], in assay [4], in assay [5], in assay [6], in assay [7] and in [8] was inactive. Moreover, the call in [9], in assay [11], in assay [12], in assay [13], in [14] and in assay [15] was inactive. For the same compound, in assay [16], the result was inactive.
For the compound `Cc1ccc(NC(=S)NC2CC3CCC(C2)N3Cc2ccco2)c(C)c1` (stereo not given), the activation was 116% (active) in assay [1] and 25.9% (active) in [12]. In addition, the outcome in assay [2], in assay [3], in assay [4], in assay [5], in assay [6] and in assay [7] was inactive. In addition, the outcome in assay [8], in assay [9], in [10], in [11], in assay [13] and in [14] was inactive. In addition, the outcome in assay [15] and in assay [16] was inactive.
On to `Cn1c(N2CCN(C(=O)Nc3ccc(C(F)(F)F)cc3)CC2)nc2ccccc21`, for which the activation is 81% (active) in assay [1] and 31.2% (active) in assay [12]. Besides, the result in assay [2], in [3], in assay [4], in assay [5], in assay [6] and in [7] was inactive. In addition, the result in assay [8], in assay [9], in [10], in assay [11], in [13] and in [14] was inactive. Also, the result in [15] and in [16] was inactive.
Consider `COc1ccc(C(CNC(=O)/C=C/c2c(Cl)nc3ccccn23)N(C)C)cc1` (stereo not given), for which the activation is 268% (active) in assay [1], 153% (active) in assay [2], 41% (active) in assay [10] and 7.37% (active) in [12]. For the same compound, the result in [3], in [4], in assay [5], in [6], in assay [7] and in assay [8] was inactive. Moreover, the compound was classed as inactive in assay [9], in assay [11], in [13], in assay [14], in [15] and in assay [16].
Regarding `COc1cc(OC)c(OC)cc1CCC(C)NCCC(c1ccccc1)c1ccccc1` (stereo not given), the activation was 106% (active) in assay [1], 28% (active) in [10], 66.8% (active) in assay [12] and 11.2% (active) in assay [15]. The result in assay [2], in assay [3], in assay [4], in [5], in [6] and in [7] was inactive. In addition, the result in [8], in assay [9], in [11], in [13], in assay [14] and in assay [16] was inactive.
Take `Cn1c(=O)c2c(nc(CN3CCc4ccccc4C3)n2Cc2ccccc2F)n(C)c1=O`: the activation in assay [1] is 221% (active). The outcome in assay [2], in assay [3], in [4], in assay [5], in assay [6] and in assay [7] was inactive. Moreover, the outcome in assay [8], in [9], in assay [10], in assay [11], in assay [12] and in [13] was inactive. The result in assay [14], in assay [15] and in assay [16] was inactive.
Turning to `CCOc1ncccc1C(=O)NCC(c1ccccc1)N(C)C` (stereo not given), the activation is 155% (active) in assay [1] and 61% (active) in assay [10]. Moreover, the outcome in [2], in assay [3], in assay [4], in assay [5], in assay [6] and in assay [7] was inactive. Further, the outcome in [8], in [9], in [11], in assay [12], in assay [13] and in assay [14] was inactive. In addition, the outcome in assay [15] and in assay [16] was inactive.
Consider `COc1ccc(CCN(C)C(=O)C2CCCN(C3CCN(Cc4ccccc4)CC3)C2)cc1OC` (stereo not given), for which the activation is 143% (active) in assay [1], 64% (active) in assay [2], 50% (active) in [10] and 28.9% (active) in assay [12]. Also, the result in assay [3], in assay [4], in assay [5], in assay [6], in assay [7] and in assay [8] was inactive. In addition, the result in assay [9], in assay [11], in assay [13], in assay [14], in [15] and in [16] was inactive.
Regarding `Cc1cccn2c(CNCCc3ccccn3)c(C(=O)N3CCOCC3)nc12`, the activation was 184% (active) in assay [1], 55% (active) in [2], 46.5% (active) in assay [10] and 57.2% (active) in assay [12]. In addition, the outcome in assay [3], in assay [4], in [5], in assay [6], in assay [7] and in assay [8] was inactive. Further, the outcome in assay [9], in assay [11], in assay [13], in [14], in [15] and in [16] was inactive.
